This passage reports inhibition results from PubChem BioAssay AID504690 (Sanford-Burnham Center for Chemical Genomics, 2011).

For orientation: inhibition means the change of the read-out against control, counted positive when it falls.

SMILES strings stand for the structures. Screen size: about 350,000 compounds; about 2,700 (0.77%) were called active. This is one part of a sample in which actives are shown more often than they occur.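 Rule for the calls: active = inhibition reaching at least a set limit at 20 µM in the primary screen (cut at about 59% in these data); inactive = the rest.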

The test relates to glucose-6-phosphate dehydrogenase-6-phosphogluconolactonase (Plasmodium falciparum 3D7). In words: PfG6PD enzyme inhibitors, primary screen, biochemical, fluorescence intensity, uHTS (AID 504690).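 Note: 0% = DMSO wells with substrate and 100% = DMSO wells lacking glucose-6-phosphate.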 As to conditions: PfGluPho enzyme, NADPH resazurin-diaphorase fluorescence; at 20 µM; stronger effect = higher value.
`COc1cc(OC)c(C(=O)Nc2ccc(N(C)C)cc2)cc1OC`: the inhibition is 70.5% (active).

For the molecule `O=C(C1CCN(S(=O)(=O)c2ccc(Br)s2)CC1)N1CCN(C2CCCCC2)CC1`, the inhibition is 3.65% (inactive).

On to `O=C(Cc1ccsc1)N1CCN(S(=O)(=O)c2cc(C(F)(F)F)cc(C(F)(F)F)c2)CC1`, for which the inhibition is 9.01% (inactive).

As to `COc1ccc2[nH]c(=O)c(C3c4cc(OC)c(OC)cc4CCN3C(=O)c3ccco3)cc2c1` (centres undefined), the inhibition was 8.2% (inactive).

For the molecule `NC(=O)c1c(NC(=O)CSc2nnc(-c3ccco3)n2N)sc2c1CCCC2`, the inhibition is 7.61% (inactive).

As for `CCCCN1Cc2c(nc3cc(-c4ccccc4)[nH]n3c2=O)C1=O`, the inhibition was -27.7% (inactive).

For the molecule `Cc1ccccc1Nc1c([N+](=O)[O-])ccc2nonc12`, the inhibition was -0.06% (inactive).

As to `CCn1nc(NC(=O)c2ccco2)c2cc3ccc(C)cc3nc21`, the inhibition is 6.85% (inactive).

Turning to `Cc1ccc(C(=O)/C=C/c2c(C)nn(-c3ccccc3)c2Cl)cc1`, the inhibition was 71.4% (active).

`CCOC(=O)C1=C(C)c2ccccc2OC1C(=O)OCC` (centres undefined): the inhibition was 4.58% (inactive).

Turning to `C[C@@H]1CN([C@@H](C)CO)S(=O)(=O)c2ccc(-c3ccc(C(=O)N(C)C)cc3)cc2O[C@@H]1CN(C)Cc1ccccc1C(=O)O`, the inhibition is 1.43% (inactive).

For the molecule `O=[N+]([O-])c1ccc(COc2ccccc2CN2CCOCC2)cc1`, the inhibition was 36.1% (inactive).

Take `CC(=O)Nc1ccc(C=Cc2ccc([N+](=O)[O-])cc2)cc1`: the inhibition was 14.2% (inactive).

As for `O=C(CN1CCOCC1)Nc1ccccc1`, the inhibition is -18.6% (inactive).

`CCN(CC)c1ccc2oc(=O)c(C)nc2c1`: the inhibition was 94.1% (active).

With `Cc1ccc(/C=C/C(=O)Nc2ccc([N+](=O)[O-])c(NC(=O)/C=C/c3ccc(C)o3)c2)o1`, the inhibition is 82.9% (active).

Turning to `NC(=O)c1cc(-c2cccnc2)nc2ccc(Br)cc12`, the inhibition is 14.2% (inactive).

Take `Cc1ccc(OCCNC(=O)CNC(=O)c2ccc(C)c(C)c2)cc1`: the inhibition was -19.6% (inactive).

For `COc1ccc(OC)c(-n2cc3c(=O)n(C)c(=O)n(C)c3c2)c1`, the inhibition was 17.5% (inactive).

With `C=CCCC(=O)N1C[C@H]2CON(C)[C@H]2C[C@H]1c1cccc(Nc2ccccc2)c1`, the inhibition was 21.3% (inactive).

As to `CCc1cc(C(=O)c2ccc(OC)cc2)c(NC(=O)CN2CCN(C)CC2)s1`, the inhibition was -3.28% (inactive).

`O=c1c2c(nc3nc[nH]n13)CCC2`: the inhibition is 16.4% (inactive).

`Cc1ccc2nc(-c3cccc(Br)c3)cc(C(=O)Nn3cnnc3)c2c1`: the inhibition was 59.4% (active).

Take `COc1ccc2[nH]c(=O)c(CNc3ccc(C)c(C)c3)cc2c1`: the inhibition is 41% (inactive).

For the molecule `CCCCSc1nc2c(c(=O)n1CC)SC(C)C2` (centres undefined), the inhibition was -22.8% (inactive).

For `CC1CCN(c2nc3c(c(=O)[nH]c(=O)n3C)n2CCCc2ccccc2)CC1`, the inhibition is 12.8% (inactive).

With `C=CCOc1ccccc1/C=N/NC(=O)Cc1ccccc1`, the inhibition is 4.68% (inactive).

For the molecule `COc1cc(C(F)(F)F)c(C(=O)N(C)c2ccc(Cl)cc2)cn1`, the inhibition is 5.85% (inactive).

Regarding `Cc1cc(C(C)(C)C)cc(C)c1N`, the inhibition is 12.1% (inactive).

With `CCN(C(=O)CSc1nnc(-c2ccc(OC(F)F)cc2)n1N)C1CCS(=O)(=O)C1` (centres undefined), the inhibition is -3.99% (inactive).

With `CCOC(=O)C(=Cc1ccccc1OC)C(=O)OCC`, the inhibition is -10.6% (inactive).

In the case of `CC1(OC(=O)C2CCCC2)C(=O)C=C2C=C(c3ccc(C#N)cc3)OC=C2C1=O` (centres undefined), the inhibition was 23% (inactive).

For the molecule `CCOC(=O)N1CCC(NC(=O)c2ccc3nc(N4CCOCC4)sc3c2)CC1`, the inhibition was -2.75% (inactive).

With `CCCCN(C(=O)c1ccc(S(=O)(=O)N2CCOCC2)cc1)C1CCS(=O)(=O)C1` (centres undefined), the inhibition was -2.48% (inactive).

As for `Cc1cccn2c(CN(C)C3CCCc4ccccc43)c(C(=O)N3CCOCC3)nc12` (centres undefined), the inhibition was 62.9% (active).

For `COc1ccc(-c2cc(C)nc3nc(N)nn23)cc1`, the inhibition was -2.23% (inactive).

Consider `CCc1cc(C(N)=O)c(NC(=O)c2ccc(OC)cc2)s1`, for which the inhibition was 63.8% (active).

For `O=C(Nc1c(Cl)cccc1Cl)C1CCC1`, the inhibition was -12.1% (inactive).

Consider `O=C(CCn1nnc2ccccc21)OCC(=O)c1ccc([N+](=O)[O-])cc1`, for which the inhibition is 59.2% (active).

On to `Cc1ccc(Cc2c(-c3ccc(C)cc3)nc3c4ccccc4ccn23)cc1`, for which the inhibition is 31.4% (inactive).

On to `CC(C)C(c1nnnn1C1CCCCC1)N1CCN(C(=O)c2ccco2)CC1` (centres undefined), for which the inhibition was -12.7% (inactive).

Turning to `CCOC(=O)c1c(C)nn(-c2ncccc2NC(=O)CCC(=O)O)c1C`, the inhibition is -27.7% (inactive).

In the case of `CN(CC(=O)Nc1cccc2c1CCCC2)S(=O)(=O)c1ccc(Cl)cc1`, the inhibition was 6.22% (inactive).

As for `CC(Oc1cccc(Cl)c1)C(=O)Nc1ccc(S(=O)(=O)Nc2ncccn2)cc1` (centres undefined), the inhibition is -6.55% (inactive).

With `Oc1c(C=Nc2cccc3nsnc23)ccc2ccccc12`, the inhibition is 64.6% (active).

`COc1ccc(CCC(=O)N2CCN(S(=O)(=O)c3ccc(OC)cc3)CC2)cc1`: the inhibition was -10.5% (inactive).

In the case of `COc1cc2ccccc2cc1C(=O)Nc1ccccc1C`, the inhibition is -15.2% (inactive).

In the case of `O=C1C=CC(=O)N1c1ccc(N2CCCCC2)cc1`, the inhibition was 59.2% (active).

As to `COc1cc(C(=S)NCc2ccccc2)cc(Br)c1O`, the inhibition is 66.8% (active).

On to `CCC(=C/c1sc2ccc3ccccc3c2[n+]1C)/C=C1\Sc2ccc3ccccc3c2N1C`, for which the inhibition was 113% (active).

Take `Cc1ccc(NCc2n[nH]c(=S)n2-c2ccccc2)cc1Cl`: the inhibition is 17.7% (inactive).

For the molecule `O=c1[nH]c(/C=C\c2cccc(C(F)(F)F)c2)nc(O)c1[N+](=O)[O-]`, the inhibition was 1.8% (inactive).

With `Nc1ccc2nc3c(=O)[nH]c(=S)[nH]c3nc2c1`, the inhibition is 83.3% (active).

As to `COc1ccccc1CNC(=O)COn1nnc2ccc(S(=O)(=O)N3CCOCC3)cc21`, the inhibition was -5.31% (inactive).

As to `O=C1/C(=C\Nc2ccccc2)CCN1c1ncccn1`, the inhibition was 10.9% (inactive).

Regarding `COc1ccccc1N1CCN(c2nc(C)cc(=O)[nH]2)CC1`, the inhibition is 15.1% (inactive).

Consider `O=C(COc1ccccc1)Nc1ccc(C(=O)N2CCCC2)cc1`, for which the inhibition was -12.5% (inactive).

In the case of `O=c1[nH]nc(Cc2ccccn2)c2ccccc12`, the inhibition is 1.12% (inactive).

Take `Cc1nc(=O)c(-c2ccccc2)c(C)n1-c1ccc(Br)cc1`: the inhibition was -0.2% (inactive).

In the case of `CCN(CC)c1ccc(C(=O)c2cnc(/N=C/N(C)C)s2)cc1`, the inhibition is 11.6% (inactive).

`O=C(CCN1CCCCC1)N=Nc1c(O)[nH]c2ccccc12`: the inhibition was 6.66% (inactive).

Turning to `Cc1ccc(N(C(=O)CC2NC(=O)NC2=O)C2(C(=O)NC3CCCC3)CCCCC2)cc1` (centres undefined), the inhibition is 2.93% (inactive).

For the molecule `CC1CCCCC1NC(=O)CSc1nnc(N)s1` (centres undefined), the inhibition was -8.21% (inactive).

Regarding `O=C(NC1CCCC1)C(c1ccc(N2CCOCC2)cc1)N(C(=O)c1ccco1)c1ccccc1F` (centres undefined), the inhibition was 1.31% (inactive).

On to `CCc1nonc1NC(=O)c1oc2ccc(Cl)cc2c1C`, for which the inhibition is -9.82% (inactive).

With `CCCCn1c(N)c(N(CC(C)C)C(=O)c2cccc(S(=O)(=O)N3CC(C)OC(C)C3)c2)c(=O)[nH]c1=O` (centres undefined), the inhibition was -1.62% (inactive).

Take `Cc1cc(C)n(Cc2cnc(N3CCOCC3)s2)n1`: the inhibition was 2.1% (inactive).

Take `O=S(=O)(Nc1cccc(Oc2ccc(Cl)cc2)n1)c1ccc(F)cc1`: the inhibition is -6% (inactive).

For the molecule `COc1ccc(NC(=O)COC(=O)CNC(=O)C2CCCCC2)cc1`, the inhibition was -2.97% (inactive).

Consider `CN(CCc1cnn(C)c1)Cc1cn(C)nc1-c1ccccc1F`, for which the inhibition was -8.15% (inactive).

In the case of `COc1ccc2c(c1)c(=Cc1ccc(N(C)C)cc1)c1cc(-c3ccccc3)[n+](C)n12`, the inhibition is 70% (active).

As to `CC1(C)NC(=O)N(CC(=O)N2CCN(S(=O)(=O)c3ccccc3F)CC2)C1=O`, the inhibition is -13.8% (inactive).

Take `Cc1c(NC(=O)CSc2cccc3cccnc23)c(=O)n(-c2ccccc2)n1C`: the inhibition is 6.71% (inactive).

For `N#Cc1ccccc1-n1c(N)c(C(=O)N2CCCC2)sc1=S`, the inhibition is 60% (active).

As for `CCCCNS(=O)(=O)c1ccc(S(=O)(=O)n2cnc3ccccc32)cc1`, the inhibition is -0.9% (inactive).

Take `O=C(CN1CCN(c2ccc(O)cc2)CC1)Nc1ccc(-c2ccccc2)cc1`: the inhibition is 69% (active).

For `COc1ccc(Cl)cc1NC(=O)CN(C)C(=O)CNC(=O)C12CC3CC(CC(C3)C1)C2`, the inhibition was -2.93% (inactive).

For the molecule `O=[N+]([O-])c1ccc(C=Nc2ccc(Cl)cc2Cl)s1`, the inhibition was 76.4% (active).

In the case of `Cc1cccc(N2CCC(NCc3c(C(=O)N4CCCCC4)nc4c(C)cccn34)CC2)c1`, the inhibition is -3.68% (inactive).

As for `CN1C2CCC1CC(NC(=O)c1ccc([N+](=O)[O-])cc1)C2` (centres undefined), the inhibition is -5.81% (inactive).

Take `CN(C)c1cccc(C(=O)N2CCC(n3nccc3NC(=O)C3CCOC3)CC2)c1` (centres undefined): the inhibition was 3.81% (inactive).

Consider `Cc1cccc(C)c1NC(=O)CNC(=O)c1c(C)nn(-c2ccccc2)c1C`, for which the inhibition was -4.32% (inactive).

With `CC1CCC(CN2CCN=C2N(C)C)CC1` (centres undefined), the inhibition is -9.19% (inactive).

Take `CC(C)c1cc(C(N)=O)c(NC(=O)c2cccc(COc3ccc(Br)cc3)c2)s1`: the inhibition was 17.7% (inactive).

`CCc1ccccc1NC(=O)CN(C)C(=O)COc1ccc(C)nc1[N+](=O)[O-]`: the inhibition is -20.3% (inactive).

For the molecule `Cc1cccc(-n2c(N)c(C(=O)N3CCN(C)CC3)sc2=S)c1`, the inhibition is 79.6% (active).

With `Cc1ccc(C2CC(c3cccc(Br)c3)n3nc(N)nc3N2)cc1` (centres undefined), the inhibition is 18% (inactive).

`CCOC(=O)c1cnn2c(SC)ncnc12`: the inhibition is 5.86% (inactive).

For the molecule `CCOC(=O)N1CCN(Cc2nc(Cc3cccc(C(F)(F)F)c3)no2)CC1`, the inhibition is -8.4% (inactive).
